Compound activity from PubChem BioAssay.
An excerpt weighted towards active compounds, which were near 0.85% of everything screened.
C-LANA FP = inhibitors of KSHV LANA C-terminal domain DNA binding; MBP-C-LANA/FAM-LBS DNA binding, fluorescence polarization; inhibition, % at 9 µM; 340,000 compounds, 0.078% hits;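 active = highest replicate inhibition at or above 60% at 9 µM, even if other replicates fall short; inactive = all replicates below 60% inhibition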;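 also: 0% = neutral control wells and 100% = 4 µM acridine orange control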
Keap1 Nrf2 FP = Keap1-Nrf2 (human) interaction inhibition; 340,000 compounds, 0.15% hits; inhibition, % at 9.4 µM; AID 504523; Keap1 Kelch-Nrf2 peptide fluorescence polarization, 1536-well; in the data active = inhibition above about 12%;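 also: human Keap1 Kelch domain with fluorescein labeled Nrf2 9mer peptide probe; 0% = neutral control wells and 100% = peptide positive control; higher means more block of Keap1 binding to Nrf2 peptide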
ZTA DNA inh = blocks Epstein-Barr virus ZTA, an EBNA-1 counter-screen | ZTA-DNA binding, fluorescence polarization | P03206 | 320,000 compounds, 0.15% hits | inhibition, % at 11 µM; in the data active = inhibition above about 33%
eLon inh = inhibitors of E. coli Lon protease. purified E. coli Lon protease, fluorescence polarization. inhibition, % at 7.94 µM. 360,000 compounds, 0.42% hits. AID 602123; in the data active = inhibition above about 13%, passing the limit was not always enough;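 also: 0% = enzyme with probe and DMSO and 100% = no enzyme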
Target sequence (P0A9M0 whole entry, looked up): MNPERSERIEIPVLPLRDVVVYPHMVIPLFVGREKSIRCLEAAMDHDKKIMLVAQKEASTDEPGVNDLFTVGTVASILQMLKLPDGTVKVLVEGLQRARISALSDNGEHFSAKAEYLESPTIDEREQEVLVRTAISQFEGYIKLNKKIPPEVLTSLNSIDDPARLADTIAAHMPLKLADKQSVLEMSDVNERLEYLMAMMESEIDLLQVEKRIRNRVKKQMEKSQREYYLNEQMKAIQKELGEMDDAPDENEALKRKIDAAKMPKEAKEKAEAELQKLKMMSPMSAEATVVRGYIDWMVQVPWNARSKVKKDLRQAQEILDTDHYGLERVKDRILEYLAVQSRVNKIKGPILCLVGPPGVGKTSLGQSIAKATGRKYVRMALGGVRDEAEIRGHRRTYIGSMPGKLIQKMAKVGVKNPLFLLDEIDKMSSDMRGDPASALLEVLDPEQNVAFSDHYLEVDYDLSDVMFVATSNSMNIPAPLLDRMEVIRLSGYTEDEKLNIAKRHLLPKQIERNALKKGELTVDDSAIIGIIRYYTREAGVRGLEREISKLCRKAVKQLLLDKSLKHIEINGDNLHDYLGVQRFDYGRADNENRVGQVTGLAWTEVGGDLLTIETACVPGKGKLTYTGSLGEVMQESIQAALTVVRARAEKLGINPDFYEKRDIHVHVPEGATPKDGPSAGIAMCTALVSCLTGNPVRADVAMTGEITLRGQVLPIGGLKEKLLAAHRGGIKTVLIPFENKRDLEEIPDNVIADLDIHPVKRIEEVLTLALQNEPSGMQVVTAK
EBNA-1 inhibitor = blocks EBNA-1 binding to DNA; EBNA-1 DNA binding, fluorescence polarization; AID 1950; inhibition, % at 14.8 µM; 300,000 compounds, 0.34% hits; in the data active = inhibition above about 28%
EBNA-1 confirm = EBNA-1 (EBV) inhibition, confirmation | shares compounds with EBNA-1 inhibitor | Recombinant EBNA-1 DBD, Cy5-DNA fluorescence polarization | inhibition, % at 14.8 µM | 830 compounds, 35% hits | AID 2292;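 active = mean inhibition across replicates above a set limit taken from the earlier primary screen, cut at about 28% in these data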;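 also: plate controls were EBNA-1 protein with DMSO for no effect and wells lacking EBNA-1 for full effect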
ZTA DNA inh trip = blocks Epstein-Barr virus ZTA in triplicate, EBNA-1 counter-screen; shares compounds with EBNA-1 inhibitor; Zta-ZRE DNA binding, Cy5 fluorescence polarization; inhibition, % at 11.1 µM; 830 tested, under 10 active; AID 2328;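 active = mean inhibition over triplicates above a set limit taken from the primary EBNA-1 screen, cut at about 37% in these data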;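 also: purified full length Zta protein with Cy5 labeled ZRE DNA probe; 0% = Zta with DMSO and 100% = wells lacking Zta protein; inhibitors lower polarization by freeing the labeled DNA probe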
Starred values were filed as active, the others as inactive; x = no result shown.

SMILES	C-LANA FP	Keap1 Nrf2 FP	ZTA DNA inh	eLon inh	EBNA-1 inhibitor	EBNA-1 confirm	ZTA DNA inh trip
O=C(OCCN1C(=O)c2ccccc2C1=O)c1ccccc1	-0.4	5.1	19.2	-17.1	46.2*	-11.6	6.3
CCOc1ccccc1NC(=O)C1CCCN(S(=O)(=O)c2ccc(-n3cnnn3)cc2)C1 (centres undefined)	1.5	-2.0	17.6	-2.0	0.8	x	x
O=C(COC(=O)/C=C/c1ccc(F)cc1)Nc1cc(C(F)(F)F)ccc1N1CCOCC1	-0.4	2.3	3.7	-0.7	8.3	x	x
C=CCC[C@@H](Cc1ccc(F)cc1)C(=O)OC[C@@H](Cc1c[nH]c2ccccc12)NC(=O)[C@H](CC=C)CC(=O)N[C@H](CO)Cc1ccccc1	-1.5	-5.9	x	0.8	x	x	x
COc1cc(C)c(Cl)cc1S(=O)(=O)NCc1ccccn1	3.3	-7.6	3.7	4.2	1.6	x	x
COc1ccccc1CNc1nc(NCc2ccccc2F)c2sccc2n1	x	x	x	-0.3	x	x	x
O=C(Cn1cnc2c(nnn2Cc2ccc(Cl)cc2)c1=O)OCc1ccccc1	0.1	2.1	1.5	-6.9	29.9*	12.1	6.5
NCC(O)CN1CCN(Cc2ccccc2)CC1 (centres undefined)	1.6	1.2	5.3	7.5	-9.4	x	x
COc1ccc(NC(=O)c2nc[nH]c2C(=O)NCCCCCNC(=O)OC(C)(C)C)cc1	x	x	11.6	x	-10.6	x	x
CCC(=O)NCCn1ccc2ccccc21	1.0	-0.4	10.1	-5.4	-4.5	x	x
O=C(c1cc(COc2ccc(F)cc2Cl)on1)N1CCN(c2cnccn2)CC1	0.0	-1.9	2.8	-5.7	11.3	x	x
CN(CC(=O)N1CCCc2c1c(=O)oc1ccc(O)cc21)Cc1ccccc1	0.9	-5.3	12.6	4.1	8.6	x	x
CCOC(=O)C1CCN(Cc2ccc(F)cc2)CC1	-0.5	1.0	-31.4	-3.9	1.9	x	x
O=C(c1ccco1)N1N=C(c2ccco2)CC1c1ccc(Cl)cc1Cl (centres undefined)	0.3	-5.3	3.5	-6.1	x	x	x
CCCn1c(C)cc(/C=C(\C#N)C(=O)OCC(=O)Nc2cccc(OC)c2)c1C	0.7	-7.2	2.6	-0.3	67.2*	0.4	2.2
O=C(N/N=C/c1ccc(F)cc1)c1cc(-c2ccc3c(c2)OCO3)n[nH]1	0.6	4.2	-2.2	11.6	32.1*	16.1	4.2
Cc1c(CCNC=O)cc(C)c2c3c(oc12)CCCC3	0.4	-0.5	x	-6.6	x	x	x
Cc1ccc(NC(=O)Cn2cc(S(=O)(=O)c3ccc(F)cc3)c(=O)c3cc(F)ccc32)cc1	-0.4	2.2	-1.4	3.3	29.1*	47.2*	-0.5
CC[n+]1ccc(/C=C/c2c[nH]c3ccccc23)cc1	-21.6	-110.2	10.3	-329.7	42.4*	5.2	-0.6
CCN1C(=O)/C(=C2/C=Cc3cc(C)ccc3N2CC)N(C)C1=S	1.4	0.3	-3.0	3.6	29.0*	-2.5	-10.0
CCOc1ccc(/C=N/NC(=O)c2ccc(CSc3nc4ccccc4[nH]3)cc2)cc1	-1.1	-1.9	7.5	3.6	32.8*	39.1*	12.4
O=C1C=CC(=Nc2ccc3c(c2)Cc2cc(F)ccc2-3)O1	0.7	-4.4	x	-9.2	x	x	x
Cc1ccccc1NC(=O)Cn1c(=O)n(Cc2ccccc2)c(=O)c2c(C)c(C)sc21	0.5	-9.8	1.8	-7.1	37.2*	26.2	-3.6
COc1ccc2c(c1)NC(C)(C)C=C2C	0.1	-3.9	22.7	-6.7	10.9	x	x
CC(=O)c1c2c3c(cccc3n(C)c1=O)C(=O)c1ccccc1-2	x	x	-14.1	x	-2.2	x	x
SMILES	C-LANA FP	Keap1 Nrf2 FP	ZTA DNA inh	eLon inh	EBNA-1 inhibitor	EBNA-1 confirm	ZTA DNA inh trip
Cc1ccc(NC(=O)C2(C)CCN2C(=O)Cc2cc(F)ccc2F)cc1 (centres undefined)	x	x	x	-7.5	x	x	x
COc1ccccc1Nc1nc(N)nc(CN2CCN(Cc3ccc4c(c3)OCO4)CC2)n1	-1.1	3.0	-7.1	1.7	-3.9	x	x
CCOC(=O)c1cnc(SCc2nc(N)nc(Nc3ccc(F)cc3)n2)nc1N	0.5	1.4	8.5	-3.4	48.9*	-8.0	-9.3
COc1ccc(C([O-])=Nc2ccc[n+](-c3nc4ccccc4nc3NS(=O)(=O)c3ccccc3)c2)cc1	x	x	1.3	x	28.8*	0.4	-6.5
CCN(CC(=O)NCc1cccs1)S(=O)(=O)c1ccc(F)cc1	1.9	3.3	15.6	-4.6	0.6	x	x
Cc1ccc(-c2csc(NC(=O)CSc3ncn(-c4ccccc4)n3)n2)cc1	-0.3	-2.2	14.2	15.8	40.5*	-0.4	-1.5
Cc1cc2nc(-c3cccc(NC(=O)c4ccc(Br)o4)c3)oc2cc1C	0.7	-2.3	1.8	2.4	50.9*	15.2	-2.5
COc1ccc(Cc2nnc(NC(=O)Nc3ccccc3)s2)cc1OC	1.3	1.3	-2.8	2.5	60.4*	26.3	3.4
N#Cc1c2c(c(Nc3ccc(O)cc3)n3c1nc1ccccc13)CCC2	-1.0	-2.5	-3.2	0.6	39.2*	15.0	0.4
N#CCC(=N)N1CCN(c2cccc(Cl)c2)CC1	0.0	10.7	5.7	1.1	45.2*	-10.1	-1.3
CCOc1ccccc1NC(=O)COC(=O)c1c[nH]c2ccccc12	x	x	x	11.7	x	x	x
CCc1c(C)sc2nc(SCC(=O)Nc3cc(C)on3)n(CCOC)c(=O)c12	-1.4	-3.0	8.7	0.8	34.0*	11.7	-12.7
COc1ccccc1CCNC(=O)C1CC(=O)N(c2ccccc2F)C1 (centres undefined)	x	x	x	3.2	x	x	x
O=C(/C=C/c1cccc(Cl)c1)OCc1cn2cc(Cl)ccc2n1	0.2	1.6	-13.1	-2.8	0.2	x	x
COc1cc(C(c2nnnn2C2CCCC2)N2CCN(C(=O)c3ccco3)CC2)cc(OC)c1OC (centres undefined)	-0.5	-2.4	-4.9	-1.2	4.4	x	x
COC(=O)c1cc(NC(=O)Cn2c(=O)oc3ccccc32)cc(C(=O)OC)c1	0.4	-3.5	3.5	-8.7	65.5*	38.2*	-7.0
O=C(N/N=C/c1ccc(COc2ccc(Br)cc2)o1)c1ccco1	-0.9	0.6	-13.9	-6.3	59.4*	6.3	2.1
CCN(C(=O)COC(=O)C1CC1)c1c(N)n(Cc2ccccc2)c(=O)[nH]c1=O	-0.1	-3.2	5.8	9.5	x	x	x
Cc1ccc(NC(=O)CSc2nnc(NC(=O)c3ccc(S(=O)(=O)N4CCOCC4)cc3)s2)cc1	-1.5	-2.5	10.1	5.0	56.4*	84.3*	11.1
CCN(CC(=O)NCc1cccs1)C(=O)c1ccc(S(=O)(=O)Nc2ccccc2)cc1	-0.9	-3.1	4.2	-6.1	6.9	x	x
Cc1ccc2nc(-c3ccc(NC(=O)CN4C(=O)NC(C)(c5ccc(OC(F)F)cc5)C4=O)cc3)sc2c1 (centres undefined)	-0.2	-3.0	7.5	-1.9	39.7*	18.1	8.7
NS(=O)(=O)c1ccc(NC(=O)c2ccc(S(=O)(=O)N3CCc4ccccc43)cc2)cc1	-1.1	-3.9	-16.1	-1.6	93.9*	0.1	15.2
